Experiment [1] is described as follows: ATG_CRE_CIS: Attagene CIS-FACTORIAL HepG2 Assay for human cAMP Responsive Element (CRE) binding protein 3 (AID 2282926). The following applies: HepG2 CRE cis-reporter, Attagene multiplexed mRNA; actives raise or lower the signal. Summed up: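 Capillary electrophoresis of 6-FAM-labelled, HpaI-digested PCR products quantified reporter transcripts. These came from HepG2 transiently transfected with cis-element reporters and exposed to test chemicals for 24 hours, with DMSO defining baseline activity.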

In experiment [2] the target is CCAAT/enhancer-binding protein beta (Homo sapiens) (UniProt P17676). Briefly: ATG_C_EBP_CIS: Attagene CIS-FACTORIAL HepG2 Assay for human CCAAT/Enhancer Binding Protein (C/EBP) beta (AID 2282927). As to conditions: HepG2 Attagene cis-factorial transcription factor reporter; actives raise or lower the signal. The essentials: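 HepG2 transiently transfected with multiplexed reporter units under cis-regulatory promoters reporting endogenous C/EBPb activity. After 24 h exposure, reporter mRNA assayed by RT-PCR, fluorescent labelling, HpaI digestion and capillary electrophoresis; bidirectional fitting versus DMSO.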

Experiment [3] is described as follows: ATG_DR4_LXR_CIS: Attagene CIS-FACTORIAL HepG2 Assay for human Liver X Receptor (LXR), DR4 submotif (AID 2282929). As to conditions: HepG2 Attagene DR4 cis-reporter, mRNA transcription; actives raise or lower the signal. The essentials: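 Measures endogenous transcription factor activity via a DR4-driven reporter transcript in human HepG2 cells. Compounds incubated 24 h; mRNA quantified by RT-PCR and capillary electrophoresis, analysed as gain or loss of signal versus DMSO.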

Experiment [4] deals with Aryl hydrocarbon receptor (Homo sapiens) (UniProt P35869). Description: ATG_Ahr_CIS: Attagene CIS-FACTORIAL HepG2 Assay for human Aryl Hydrocarbon Receptor (Ahr) (AID 2282930). As to conditions: HepG2 AhR cis-factorial reporter transcription; actives raise or lower the signal. Summed up: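 HepG2 cells transiently transfected with cis-element-driven multiplexed reporter units; endogenous AhR activity read as reporter mRNA 24 h after dosing, via RT-PCR, 6-FAM labelling, HpaI digestion and capillary electrophoresis. Bidirectional fit relative to DMSO.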

The nature of experiment [5]: ATG_AP_1_CIS: Attagene CIS-FACTORIAL HepG2 Assay for human Activator Protein 1 (AP-1) (AID 2282931). The following applies: HepG2 Attagene cis-factorial AP-1 reporter mRNA; actives raise or lower the signal. The essentials: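 Bidirectional concentration-response fitting against DMSO controls. Underlying signal: reporter mRNA from cis-promoter constructs in transiently transfected HepG2, measured after 24 h by RT-PCR and capillary electrophoresis.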

Experiment [6] can be described thus: ATG_AP_2_CIS: Attagene CIS-FACTORIAL HepG2 Assay for human Activator Protein 2 (AP-2) (AID 2282932). As to conditions: HepG2 AP-2 cis-reporter, Attagene transcription factor profiling; actives raise or lower the signal. The essentials: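 Read-out: fluorescent reporter mRNA via RT-PCR and capillary electrophoresis, 24 h post-dose in transiently transfected HepG2. Endogenous factors drive cis-promoter reporters; gain or loss of signal fitted bidirectionally against DMSO.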

Experiment [7] can be described thus: ATG_BRE_CIS: Attagene CIS-FACTORIAL HepG2 Assay for human Bone Morphogenetic Protein (BMP) Response Element (BRE) (AID 2282933). As to conditions: HepG2 BMP response element reporter, Attagene transcription factor profiling; actives raise or lower the signal. The essentials: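 Multiplexed cis-reporter assay, HepG2, 24 h exposure. mRNA from reporter units quantified via RT-PCR/CE; DMSO baseline; bidirectional curve fit.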

In experiment [8] the target is Retinoic acid receptor alpha (Homo sapiens) (UniProt P10276). Briefly: ATG_DR5_RAR_CIS: Attagene CIS-FACTORIAL HepG2 Assay for human Retinoic Acid Receptor Alpha (RARE), DR5 submotif (AID 2282934).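 On AC50: reporter responds to endogenous RAR alpha beta and gamma in HepG2 not RARA alone.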 The following applies: HepG2 Attagene cis-factorial RARE DR5 reporter, mRNA; actives raise or lower the signal. Summed up: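 HepG2 cells transiently transfected with multiplexed reporter units; DR5 cis-element drives reporter through endogenous transcription factors. After 24 h dosing, reporter mRNA quantified by RT-PCR, fluorescent labeling, HpaI digestion and capillary electrophoresis; bidirectional fitting versus DMSO.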

In experiment [9] the target is Transcription factor E2F1 (Homo sapiens) (UniProt Q01094). Briefly: ATG_E2F_CIS: Attagene CIS-FACTORIAL HepG2 Assay for human E2F Transcription Factor 1 (AID 2282935). The following applies: HepG2 Attagene cis-reporter, E2F reporter RNA transcripts; actives raise or lower the signal. The essentials: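 Transient MRTU transfection of HepG2; 24 h compound exposure; RNA → oligo(dT) RT → PCR → FAM label → HpaI cut → CE fluorescence. Gain/loss of signal fit against DMSO.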

Experiment [10] is described as follows: ATG_E_Box_CIS: Attagene CIS-FACTORIAL HepG2 Assay for human Enhancer Box (E-box) (AID 2282936). The following applies: HepG2 E-box cis-reporter transcription, actives raise or lower the signal. The essentials: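 Transiently transfected HepG2, endogenous TF-driven reporters, 24 h dosing. Readout: RT-PCR plus capillary electrophoresis of fluorescent reporter fragments. Gain or loss of signal fitted bidirectionally against DMSO baseline.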

Experiment [11] is described as follows: ATG_M_61_CIS: Attagene CIS-FACTORIAL HepG2 Assay for M61 Transcription Factor (Internal Marker) (AID 2282937). As to conditions: HepG2 Attagene CIS-FACTORIAL M61 internal marker reporter; actives raise or lower the signal. Summed up:
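Fluorescence from labelled cDNA fragments, separated by capillary electrophoresis, quantifies reporter induction. HepG2 cells bearing transiently transfected cis-promoter MRTUs were incubated with test chemical for 24 h; DMSO defined baseline for gain/loss fitting.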

Experiment [12] in a line: ATG_EGR_CIS: Attagene CIS-FACTORIAL HepG2 Assay for human Early Growth Response 1 (EGR1) (AID 2282938). As to conditions: HepG2 Attagene CIS-FACTORIAL EGR reporter mRNA; actives raise or lower the signal. Summed up: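 Cell-based multiplex transcription assay: HepG2 carrying transfected cis-element reporter units, 24 h chemical treatment. Fluorescence from capillary electrophoresis of RT-PCR products gives mRNA levels; fitting is bidirectional relative to DMSO.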

Experiment [13] is described as follows: ATG_CMV_CIS: Attagene CIS-FACTORIAL HepG2 Assay for human CMV (Internal Marker) (AID 2282928).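 Further: endpoint acts as a background internal control marker rather than a target.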 The following applies: HepG2 CMV promoter reporter, transcription factor profiling; actives raise or lower the signal. Summed up:
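Bidirectional fits against DMSO are applied to reporter mRNA, read by RT-PCR with capillary electrophoresis, from HepG2 cells exposed 24 h. The endpoint serves as an internal CMV background marker within the cis-factorial reporter panel.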

Active and inactive are the calls of the source. How the source made its calls: active means hit-call score of the fitted dose curve at least 0.9, where 1 is the maximum; inactive means score below 0.9.

Sequence of CCAAT/enhancer-binding protein beta (Homo sapiens) (P17676 whole entry, looked up): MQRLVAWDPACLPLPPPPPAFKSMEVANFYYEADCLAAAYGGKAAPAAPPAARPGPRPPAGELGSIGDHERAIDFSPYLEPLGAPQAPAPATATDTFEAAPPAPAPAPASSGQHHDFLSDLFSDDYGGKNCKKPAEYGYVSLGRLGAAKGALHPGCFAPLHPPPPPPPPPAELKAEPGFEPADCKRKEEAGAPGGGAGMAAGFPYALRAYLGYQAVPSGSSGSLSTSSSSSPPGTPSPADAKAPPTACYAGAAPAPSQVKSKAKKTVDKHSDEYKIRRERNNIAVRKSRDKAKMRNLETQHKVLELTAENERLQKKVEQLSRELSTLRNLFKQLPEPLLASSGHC
Sequence of Aryl hydrocarbon receptor (Homo sapiens) (P35869 whole entry, looked up): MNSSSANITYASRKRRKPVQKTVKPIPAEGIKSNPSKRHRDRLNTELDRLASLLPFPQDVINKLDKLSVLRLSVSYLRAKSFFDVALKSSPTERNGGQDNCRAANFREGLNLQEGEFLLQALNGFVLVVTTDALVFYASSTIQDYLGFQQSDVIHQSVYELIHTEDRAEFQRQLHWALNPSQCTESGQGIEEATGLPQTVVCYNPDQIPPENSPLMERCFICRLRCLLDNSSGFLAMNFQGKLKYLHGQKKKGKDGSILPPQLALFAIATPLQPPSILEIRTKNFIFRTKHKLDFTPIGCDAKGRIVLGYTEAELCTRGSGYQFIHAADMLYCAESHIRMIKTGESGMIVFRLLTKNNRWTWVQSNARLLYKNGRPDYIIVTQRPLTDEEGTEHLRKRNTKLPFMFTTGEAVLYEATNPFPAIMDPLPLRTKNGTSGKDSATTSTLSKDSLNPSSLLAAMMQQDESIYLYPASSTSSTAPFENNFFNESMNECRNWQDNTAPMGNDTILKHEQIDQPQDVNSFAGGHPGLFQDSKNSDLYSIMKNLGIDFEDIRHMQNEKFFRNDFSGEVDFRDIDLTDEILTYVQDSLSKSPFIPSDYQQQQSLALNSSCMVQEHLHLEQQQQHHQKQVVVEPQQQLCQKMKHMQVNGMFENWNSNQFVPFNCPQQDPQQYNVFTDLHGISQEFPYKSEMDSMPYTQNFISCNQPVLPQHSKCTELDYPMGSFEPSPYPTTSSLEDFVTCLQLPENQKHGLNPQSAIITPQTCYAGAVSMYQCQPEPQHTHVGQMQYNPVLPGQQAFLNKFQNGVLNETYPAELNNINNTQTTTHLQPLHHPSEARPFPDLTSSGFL
Sequence of Retinoic acid receptor alpha (Homo sapiens) (P10276 whole entry, looked up): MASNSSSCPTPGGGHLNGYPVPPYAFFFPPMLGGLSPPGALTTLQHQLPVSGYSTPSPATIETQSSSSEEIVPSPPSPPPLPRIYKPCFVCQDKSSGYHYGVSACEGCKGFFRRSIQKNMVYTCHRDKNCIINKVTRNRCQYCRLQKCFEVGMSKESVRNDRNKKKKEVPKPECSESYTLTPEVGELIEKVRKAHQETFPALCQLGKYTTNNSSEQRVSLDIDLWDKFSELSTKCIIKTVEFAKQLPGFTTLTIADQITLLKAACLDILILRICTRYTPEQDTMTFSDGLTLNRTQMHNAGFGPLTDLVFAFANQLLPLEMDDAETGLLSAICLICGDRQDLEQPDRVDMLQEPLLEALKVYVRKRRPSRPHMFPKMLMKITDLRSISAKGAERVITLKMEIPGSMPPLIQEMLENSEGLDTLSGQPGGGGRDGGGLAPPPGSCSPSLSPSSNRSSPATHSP
Sequence of Transcription factor E2F1 (Homo sapiens) (Q01094 whole entry, looked up): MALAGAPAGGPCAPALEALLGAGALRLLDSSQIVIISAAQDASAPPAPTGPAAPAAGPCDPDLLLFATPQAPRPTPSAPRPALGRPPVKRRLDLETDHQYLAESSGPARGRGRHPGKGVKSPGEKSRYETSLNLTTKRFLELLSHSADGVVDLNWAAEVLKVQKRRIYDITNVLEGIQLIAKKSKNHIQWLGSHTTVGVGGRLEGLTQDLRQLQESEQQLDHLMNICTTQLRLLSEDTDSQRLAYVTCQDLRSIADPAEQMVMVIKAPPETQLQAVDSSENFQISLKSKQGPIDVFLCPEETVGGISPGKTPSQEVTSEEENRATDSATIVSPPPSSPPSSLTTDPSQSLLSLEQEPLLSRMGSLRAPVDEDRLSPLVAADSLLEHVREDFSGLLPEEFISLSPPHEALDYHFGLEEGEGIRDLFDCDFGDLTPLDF

With `[F][Sn]([c]1ccccc1)([c]1ccccc1)[c]1ccccc1`, the AC50 in [1] was 0.321 µM (active); in experiment [2] it was 2.15 µM (active); in experiment [3], 0.528 µM (active); in experiment [4] it was 0.329 µM (active); in [6], 1.84 µM (active); in experiment [10] it was 0.593 µM (active). For the same compound, the AC50 in experiment [12] was 0.336 µM (active). The compound was classed as inactive in experiment [5], in experiment [7], in [8], in experiment [9] and in [11].
As to `O=C(O)CC(O)(CC(=O)O)C(=O)O`, the call in experiment [1], in experiment [2], in [3], in experiment [4], in experiment [5] and in [6] was inactive. For the same compound, the compound was called inactive in experiment [7], in experiment [9], in [11] and in [12].
Take `CCCCC(CC)COC(=O)Cl` (centres undefined): the result in [1], in experiment [2], in experiment [3], in experiment [4], in experiment [5] and in experiment [6] was inactive. For the same compound, the result in [7], in experiment [8], in experiment [9], in experiment [10], in experiment [11] and in [12] was inactive.
In the case of `NC(=O)CCl`, the compound was called inactive in experiment [1], in experiment [2], in [3], in [4], in experiment [5] and in experiment [6]. Moreover, the result in [7], in experiment [8], in experiment [9], in experiment [10], in experiment [11] and in [12] was inactive.
With `CNC(=O)CSP(=O)(OC)OC`, the compound was classed as inactive in experiment [1], in [2], in [13], in experiment [3], in experiment [4] and in experiment [6]. In addition, the outcome in experiment [7], in experiment [9], in experiment [11] and in experiment [12] was inactive.
As to `Cc1ccccc1OP(=O)(Oc1ccccc1C)Oc1ccccc1C`, the compound was classed as inactive in [1], in experiment [2], in [4], in experiment [6], in experiment [7] and in [10]. The call in [11] and in [12] was inactive. The AC50 is 13.9 µM (active) in experiment [3], 17.5 µM (active) in experiment [5] and 69.7 µM (active) in experiment [9].
Consider `Brc1ccc(Oc2c(Br)cc(Br)cc2Br)c(Br)c1`, for which the result in experiment [1], in experiment [2], in experiment [3], in experiment [4], in [5] and in experiment [6] was inactive. For the same compound, the outcome in experiment [7], in experiment [8], in experiment [9], in experiment [10], in [11] and in experiment [12] was inactive.
Turning to `CC(C)[N+](=O)[O-]`, the result in [1], in experiment [2], in experiment [3], in experiment [4], in experiment [6] and in experiment [7] was inactive. Besides, the call in experiment [8], in experiment [10], in experiment [11] and in experiment [12] was inactive.
As to `O=S(=O)(C(Cl)(Cl)Cl)C(Cl)(Cl)Cl`, the concentration at half-maximal activity (AC50) was 15.2 µM (active) in experiment [1]; 2.78 µM (active) in experiment [5]; 18.7 µM (active) in experiment [7]; 6.13 µM (active) in experiment [9]; 14.7 µM (active) in experiment [10]; 17.3 µM (active) in [12]. Moreover, the outcome in [2], in experiment [3], in [4], in [6], in experiment [8] and in experiment [11] was inactive.
Turning to `O=C(NC(=O)c1c(F)cccc1F)Nc1cc(Cl)c(Oc2ncc(C(F)(F)F)cc2Cl)c(Cl)c1`, the compound was classed as inactive in experiment [1], in [2], in [4], in experiment [6], in experiment [7] and in [9]. For the same compound, the result in experiment [10], in [11] and in [12] was inactive. The half-maximal activity concentration (AC50) in experiment [3] was 4.57 µM (active).
`N#CCC#N`: the compound was classed as inactive in experiment [1], in experiment [2], in [3], in experiment [4], in [5] and in experiment [6]. Further, the result in experiment [7], in [9], in experiment [10], in experiment [11] and in experiment [12] was inactive. In [8], the AC50 is 63.4 µM (active).
With `CC1(C)[C@H](C(=O)O[C@H](C#N)c2cccc(Oc3ccccc3)c2)[C@@H]1/C=C(\Cl)C(F)(F)F`, the result in experiment [1], in experiment [2], in experiment [3], in experiment [4], in experiment [5] and in experiment [6] was inactive. Moreover, the outcome in experiment [7], in experiment [10], in experiment [11] and in [12] was inactive.
For `C#CCOC(=O)/C=C(C)/C=C/CC(C)CCCC(C)C` (centres undefined), the results for the AC50 in experiment [1], in [3] and in experiment [5] were 39.7 µM (active), 96.1 µM (active) and 55.3 µM (active), respectively. Also, the outcome in [2], in experiment [4], in experiment [6], in [7], in experiment [8] and in experiment [9] was inactive. The result in experiment [10], in [11] and in experiment [12] was inactive.
Turning to `O=NN1CCOCC1`, the call in experiment [1], in experiment [2], in experiment [3], in experiment [4], in [5] and in [6] was inactive. Moreover, the compound was classed as inactive in [7], in experiment [8], in experiment [9], in [10], in experiment [11] and in [12].
Consider `CCOc1cc(C=O)ccc1O`, for which the result in [1], in experiment [2], in experiment [3], in experiment [6], in experiment [7] and in experiment [8] was inactive. For the same compound, the call in experiment [9], in experiment [10], in [11] and in [12] was inactive.
Regarding `OC(Cc1ccccc1Cl)(Cn1[nH]cnc1=S)C1(Cl)CC1` (centres undefined), the call in [1], in [2], in [3], in [4], in [6] and in experiment [7] was inactive. Moreover, the compound was classed as inactive in [8], in experiment [9], in experiment [10], in [11] and in experiment [12]. Further, the AC50 in experiment [5] is 53 µM (active).

As a reminder, the AC50 is the concentration at which the activity in the assay is half-maximal.

The record behind these values is PubChem BioAssay (EPA / NIEHS).
